# Assay results: the supplement of paper PMC12636033
# ± gives the standard deviation of the averaged measurements. In all, about 33,000 sequences were measured (“E-score (rank enrichment, -0.5 to 0.5)”: median about -0.0068, highest 2% from about 0.24 on). What follows is part of a selection rich in the highest values, with near analogues and random picks from the rest.
# Test system: muMax20 (Max(13-93) K31hArg/K57hArg, M65Nle)
# Assay: PBM 8-mer E-score (E-score (rank enrichment, -0.5 to 0.5)); higher = stronger preferential binding
# Procedure: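 Protein binding microarray (universal PBM chip covering all 10-mers in fixed probe flanks) with chemically synthesized human Max(13-93) bHLH-LZ analogs (not full-length Max) bearing noncanonical residues (hArg, Tha, Aib, Nle at 65) and aromatic Cys staples. Read-out per 8-mer (and its reverse complement): E-score (rank-based enrichment, -0.5 to 0.5) and Z-score of median probe intensity.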
row,Sequence,PBM 8-mer E-score
1,CGCCTATA,-0.0178 ± 0.0095
2,CTACTTTA,0.0793 ± 0.013
3,ATTTTGAG,0.111 ± 0.012
4,ACATTTGG,0.0453 ± 0.092
5,AAGACACG,0.293 ± 0.005
6,TAATACTA,0.252 ± 0.0039
7,ATGTGGCA,0.0287 ± 0.095
8,CCACCAAG,-0.0933 ± 0.014
9,ATGTTTGA,0.207 ± 0.051
10,GATATTTA,0.104 ± 0.032
11,CGTAGTAA,0.104 ± 0.053
12,CACAAAAC,0.165 ± 0.027
13,CATACACA,0.221 ± 0.047
14,GCCATATA,0.0868 ± 0.0087
15,ATAGTTAC,0.181 ± 0.06
16,AATTGGGT,0.181 ± 0.051
17,CCAATTTA,0.131 ± 0.034
18,ACGCGTGC,0.253 ± 0.042
19,ACACTGCC,-0.0509 ± 0.054
20,ACTACACG,0.149 ± 0.0089
21,ACTTATAA,0.0449 ± 0.25
22,CAACAATG,0.137 ± 0.096

row,Sequence,PBM 8-mer E-score
1,CTACTACA,0.146 ± 0.08
2,CGTGTATA,0.2 ± 0.044
3,AATTAAGA,0.253 ± 0.013
4,AGCACTCG,-0.199 ± 0.078
5,ATAAGGCC,-0.0432 ± 0.14
6,AGAATATA,0.254 ± 0.039
7,ATACAGTA,0.233 ± 0.095
8,AACTCCAG,-0.117 ± 0.049
9,CATGATTC,0.0292 ± 0.013
10,ACTACTTA,0.114 ± 0.13
11,GTATAAGA,0.138 ± 0.044
12,TACGATAA,0.247 ± 0.0037
13,ATAATCAG,0.32 ± 0.072
14,ACGGTGCT,-0.0206 ± 0.018
15,CAGACGCG,-0.145 ± 0.18
16,AGGCCGGC,-0.211 ± 0.028
17,AAGTCACG,0.0988 ± 0.052
18,GTATGATA,0.323 ± 0.069
19,CCTTTACG,0.24 ± 0.01
20,GACATGTA,0.24 ± 0.067
21,AATTTATA,0.247 ± 0.059
22,AGTATCTA,0.344 ± 0.011

row,Sequence,PBM 8-mer E-score
1,CACATGGG,0.181 ± 0.052
2,ACCCGAGG,-0.1291 ± 0.0004
3,GAAACAAC,0.00284 ± 0.071
4,ATATCACA,0.117 ± 0.14
5,ATAACTAC,0.2058 ± 0.0013
6,ACTCGCGG,-0.0552 ± 0.016
7,CCACGGGG,-0.281 ± 0.017
8,GTGAGCGA,-0.125 ± 0.059
9,ACTAATAT,0.199 ± 0.0057
10,CGTCTGGC,-0.194 ± 0.022
11,AATTCTTA,0.0618 ± 0.12
12,CGTGCACG,0.283 ± 0.13
13,ATCTCAAG,-0.0469 ± 0.0077
14,ATAAGGAC,0.0929 ± 0.069
15,ATAATAAT,0.205 ± 0.05
16,CGTTCGAA,-0.071 ± 0.086
17,ATTGTTTA,0.103 ± 0.011
18,CCGAGCGA,-0.223 ± 0.081
19,ATCGGTTA,-0.0224 ± 0.05
20,CACCGGAG,-0.173 ± 0.083
21,ATAGATGA,0.0906 ± 0.033
22,ATGCATCG,0.0165 ± 0.083

row,Sequence,PBM 8-mer E-score
1,CACGAGCA,-0.159 ± 0.013
2,GTTGCGCA,-0.0795 ± 0.002
3,AATGAATC,-0.0408 ± 0.034
4,CGATGGAG,-0.153 ± 0.037
5,ACCGCTTA,-0.0621 ± 0.13
6,CCATGTTC,-0.0553 ± 0.12
7,ATTTGAAA,0.203 ± 0.025
8,ACATGAGA,0.253 ± 0.039
9,ATAGAATG,0.138 ± 0.018
10,AAAAGATT,0.0851 ± 0.1
11,CTAACACA,0.127 ± 0.02
12,GTTACCTA,0.0231 ± 0.039
13,CTATCAGC,0.0217 ± 0.00023
14,GTACTAAA,0.108 ± 0.067
15,CTACATAC,0.178 ± 0.042
16,CCATAGTA,0.0366 ± 0.064
17,GTGGACGA,-0.0727 ± 0.036
18,CCTCCGGC,-0.116 ± 0.096
19,CCTTTCCA,0.0937 ± 0.037
20,ACGTGCAA,0.251 ± 0.095
21,CCTGTGAC,-0.0438 ± 0.0042
22,CTTTGATC,-0.09609 ± 0.0009

row,Sequence,PBM 8-mer E-score
1,CACTGACC,-0.132 ± 0.086
2,ATCTAGTA,-0.00587 ± 0.017
3,CAACAGAG,-0.088 ± 0.056
4,CTATAAGC,-0.00153 ± 0.018
5,CATGGTTA,0.103 ± 0.0075
6,ATAATAAA,0.217 ± 0.023
7,TCATATAA,0.227 ± 0.06
8,ACAACATC,0.0572 ± 0.022
9,GACGCAGA,-0.0585 ± 0.079
10,CTTTCGGC,-0.149 ± 0.041
11,AAGGATAA,0.149 ± 0.041
12,ACTGTCTA,0.0515 ± 0.052
13,TCATACGA,0.2 ± 0.064
14,CTATGTGA,0.0996 ± 0.088
15,AGTTGCAT,0.287 ± 0.067
16,CTATATTC,0.262 ± 0.052
17,GTGGAAAC,0.119 ± 0.033
18,AGTGTGTG,0.0857 ± 0.065
19,AACGTGGT,0.285 ± 0.029
20,CTCTAGTA,0.118 ± 0.0018
21,ACATATTA,0.241 ± 0.011
